Among the data in ChEMBL document CHEMBL5308504, “Tm Shift (DSF) assay results for EUbOPEN Chemogenomics Library” (2023) are ΔTm values, retold here.

The structures appear in SMILES notation. Several values for one entry are separate records, joined by “and”; a condition that tells them apart may be missing. Equal values may be shown once.

Common to all, as to conditions: Compound concentration 20.0 uM, Protein concentration 2.0 uM, Result type QC Liability
Experiment [1] has as its target Tyrosine-protein kinase ABL1 (Homo sapiens) (UniProt P00519).
For experiment [2], the target named is Cyclin-dependent kinase 2 (Homo sapiens) (UniProt P24941).
Experiment [3] addresses Casein kinase I isoform delta (Homo sapiens) (UniProt P48730).
Experiment [4] concerns the target Glycogen synthase kinase-3 beta (Homo sapiens) (UniProt P49841).
Experiment [5] has as its target Mitogen-activated protein kinase 1 (Homo sapiens) (UniProt P28482).
The target in experiment [6] is T1, Aurora kinase A (Homo sapiens) (UniProt O14965).
T1 sequence (whole entry): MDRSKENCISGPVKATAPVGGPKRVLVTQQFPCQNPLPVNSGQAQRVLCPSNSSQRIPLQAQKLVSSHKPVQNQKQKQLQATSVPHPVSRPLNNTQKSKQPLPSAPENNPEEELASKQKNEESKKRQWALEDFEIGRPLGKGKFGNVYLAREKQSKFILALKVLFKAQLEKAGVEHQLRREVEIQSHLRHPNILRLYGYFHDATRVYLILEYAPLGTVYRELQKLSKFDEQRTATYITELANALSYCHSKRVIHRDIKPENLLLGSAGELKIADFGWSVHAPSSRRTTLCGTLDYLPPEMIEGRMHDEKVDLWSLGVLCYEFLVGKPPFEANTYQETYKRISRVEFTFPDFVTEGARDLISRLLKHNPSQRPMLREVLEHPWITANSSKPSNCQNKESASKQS

Chain of Casein kinase I isoform delta (Homo sapiens) (P48730 whole entry, looked up, canonical isoform): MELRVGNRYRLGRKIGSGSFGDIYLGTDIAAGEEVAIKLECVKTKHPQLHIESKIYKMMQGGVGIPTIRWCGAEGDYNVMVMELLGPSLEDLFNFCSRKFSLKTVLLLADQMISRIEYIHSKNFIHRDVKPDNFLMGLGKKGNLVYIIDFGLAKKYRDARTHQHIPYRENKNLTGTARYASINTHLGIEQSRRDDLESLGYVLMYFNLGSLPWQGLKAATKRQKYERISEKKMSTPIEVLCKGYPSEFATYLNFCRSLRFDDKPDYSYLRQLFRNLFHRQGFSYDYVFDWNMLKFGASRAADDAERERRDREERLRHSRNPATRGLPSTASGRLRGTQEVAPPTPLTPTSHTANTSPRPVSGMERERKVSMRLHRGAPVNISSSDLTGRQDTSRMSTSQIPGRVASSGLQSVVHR
Chain of Mitogen-activated protein kinase 1 (Homo sapiens) (P28482 whole entry): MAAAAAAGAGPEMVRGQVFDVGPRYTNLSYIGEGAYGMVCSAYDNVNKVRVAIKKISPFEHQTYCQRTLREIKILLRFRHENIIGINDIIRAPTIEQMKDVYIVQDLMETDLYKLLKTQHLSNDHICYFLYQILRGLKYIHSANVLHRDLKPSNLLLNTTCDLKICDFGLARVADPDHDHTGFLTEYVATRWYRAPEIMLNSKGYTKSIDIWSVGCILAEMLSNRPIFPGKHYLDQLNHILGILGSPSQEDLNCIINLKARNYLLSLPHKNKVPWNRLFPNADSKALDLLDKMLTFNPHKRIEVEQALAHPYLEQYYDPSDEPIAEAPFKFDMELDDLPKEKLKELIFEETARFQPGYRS
Chain of Tyrosine-protein kinase ABL1 (Homo sapiens) (P00519 whole entry): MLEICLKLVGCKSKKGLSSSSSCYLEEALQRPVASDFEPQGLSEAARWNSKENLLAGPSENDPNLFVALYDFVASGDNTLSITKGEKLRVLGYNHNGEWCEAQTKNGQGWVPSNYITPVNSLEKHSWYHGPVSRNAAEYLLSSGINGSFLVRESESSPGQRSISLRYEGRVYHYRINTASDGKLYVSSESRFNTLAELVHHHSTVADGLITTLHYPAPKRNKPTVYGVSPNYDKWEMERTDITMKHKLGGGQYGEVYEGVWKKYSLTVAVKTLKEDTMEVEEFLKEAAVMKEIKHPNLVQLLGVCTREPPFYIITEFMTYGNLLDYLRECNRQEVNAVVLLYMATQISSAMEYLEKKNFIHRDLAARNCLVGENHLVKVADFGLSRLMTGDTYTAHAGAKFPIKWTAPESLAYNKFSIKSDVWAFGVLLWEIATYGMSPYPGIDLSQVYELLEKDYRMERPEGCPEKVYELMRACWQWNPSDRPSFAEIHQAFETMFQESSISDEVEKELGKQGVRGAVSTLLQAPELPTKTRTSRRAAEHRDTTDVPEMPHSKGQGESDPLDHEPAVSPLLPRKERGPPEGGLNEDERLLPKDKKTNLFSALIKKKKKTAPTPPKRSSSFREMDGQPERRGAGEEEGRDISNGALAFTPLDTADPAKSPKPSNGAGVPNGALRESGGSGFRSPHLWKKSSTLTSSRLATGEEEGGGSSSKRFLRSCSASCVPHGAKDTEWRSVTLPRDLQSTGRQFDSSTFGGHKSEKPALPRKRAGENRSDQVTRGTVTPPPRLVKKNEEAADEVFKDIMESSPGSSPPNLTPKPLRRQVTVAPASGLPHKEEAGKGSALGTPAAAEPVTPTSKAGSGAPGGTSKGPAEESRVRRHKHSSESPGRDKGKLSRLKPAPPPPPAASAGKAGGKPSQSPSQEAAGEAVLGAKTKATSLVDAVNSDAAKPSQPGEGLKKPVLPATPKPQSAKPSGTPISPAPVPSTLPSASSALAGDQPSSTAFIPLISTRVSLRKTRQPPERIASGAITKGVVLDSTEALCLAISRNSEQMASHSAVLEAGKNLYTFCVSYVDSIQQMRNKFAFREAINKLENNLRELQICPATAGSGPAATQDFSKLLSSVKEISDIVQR
Chain of Glycogen synthase kinase-3 beta (Homo sapiens) (P49841 whole entry, looked up): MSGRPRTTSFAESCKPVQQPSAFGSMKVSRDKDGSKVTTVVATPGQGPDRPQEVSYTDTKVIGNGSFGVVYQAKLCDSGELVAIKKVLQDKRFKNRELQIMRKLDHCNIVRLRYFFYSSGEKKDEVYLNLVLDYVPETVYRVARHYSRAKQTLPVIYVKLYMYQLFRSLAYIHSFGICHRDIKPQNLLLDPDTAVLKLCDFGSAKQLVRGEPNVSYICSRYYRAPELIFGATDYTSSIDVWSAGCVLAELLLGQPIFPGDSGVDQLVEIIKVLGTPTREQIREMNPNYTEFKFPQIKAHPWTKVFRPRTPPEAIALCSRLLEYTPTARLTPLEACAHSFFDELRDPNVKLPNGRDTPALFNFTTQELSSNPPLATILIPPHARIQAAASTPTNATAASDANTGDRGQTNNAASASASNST

With `Cc1cc2c(cc(C(=O)N[C@H](CO)c3ccc(S(=O)(=O)CC(=O)O)cc3)n2C)c(Cl)c1Cl`, the ΔTm is 1.12 °C in experiment [1]; -0.15 °C in experiment [2]; -1.41 °C in experiment [3]; -0.78 °C in experiment [4]; 0.62 °C in experiment [5]; 3.77 °C in experiment [6].

Take `CS(=O)(=O)CCNCc1ccc(-c2ccc3ncnc(Nc4ccc(OCc5cccc(F)c5)c(Cl)c4)c3c2)o1`: the thermal shift (ΔTm) in experiment [1] was 0.09 °C; in experiment [2], 0.9 °C; in experiment [3], 0.12 °C; in experiment [4] it was -0.86 °C; in experiment [5], 0.56 °C; in experiment [6], -0.38 °C.

With `CC1(C)CCC(CN2CCN(c3ccc(C(=O)NS(=O)(=O)c4ccc(NCC5CCOCC5)c([N+](=O)[O-])c4)c(Oc4cnc5[nH]ccc5c4)c3)CC2)=C(c2ccc(Cl)cc2)C1`, the ΔTm was -0.27 °C in experiment [1]; 1.18 °C in experiment [2]; -0.88 °C in experiment [3]; -0.99 °C in experiment [4]; 0.48 °C in experiment [5]; 0.44 °C in experiment [6].

Consider `CC(C(=O)Nc1cc(C#N)ccc1CCCC(=O)O)c1ccc(F)c2ccccc12` (stereo unspecified), for which the ΔTm in experiment [1] is 0.96 °C; in experiment [2], 0.61 °C; in experiment [3], 0.09 °C; in experiment [4], 0.53 °C; in experiment [5] it was -0.07 °C; in experiment [6] it was -0.36 °C.

Regarding `O=C1Nc2ccc(C(=O)c3ccco3)cc2C1=Cc1cc(Cl)c(O)c(Cl)c1`, the ΔTm in experiment [1] is 4.46 °C; in experiment [2], 0.67 °C; in experiment [3], 3.71 °C; in experiment [4], 5.93 °C; in experiment [5] it was 0.54 °C; in experiment [6] it was 5.03 °C.

On to `Cc1ncc(C(=O)Nc2cc(C(C)(C)C)on2)cc1-n1cc(-c2cnn(C)c2C)nn1`, for which the ΔTm in experiment [1] is 9.67 °C; in experiment [2] it was 0.45 °C; in experiment [3], 2.28 °C; in experiment [4], -0.79 °C; in experiment [5], 0.26 °C; in experiment [6], -0.09 °C.

On to `Cn1nc(C(=O)NCc2ccc(C(=O)O)cc2)cc1-c1ccc2[nH]ccc2c1`, for which the ΔTm in experiment [1] is 0.76 °C; in experiment [2], 0.58 °C; in experiment [3] it was 0.39 °C; in experiment [4], -0.55 °C; in experiment [5] it was 0.47 °C; in experiment [6], 0.09 °C.

With `NC(=O)OC[C@H](NC(=O)Cn1nc(-c2ccc(Cl)cc2)n(C[C@H](O)C(F)(F)F)c1=O)c1cccc(C(F)(F)F)c1`, the ΔTm worked out at 1.4 °C in experiment [1]; 1.62 °C in experiment [2]; 0.82 °C in experiment [3]; 2.1 °C in experiment [4]; 1.35 °C in experiment [5]; 0.82 °C in experiment [6].

With `CN(C1CCc2c(c3ccccc3n2CC(=O)O)C1)S(=O)(=O)c1ccc(F)cc1` (stereo unspecified), the shift in melting temperature (ΔTm) in experiment [1] was 0.59 °C; in experiment [2], 0.46 °C; in experiment [3], -0.23 °C; in experiment [4], 0 °C; in experiment [5], -0.11 °C; in experiment [6], 0.35 °C.

For `COCCCS(=O)(=O)c1cc(C)c(-c2ccc(F)c3c2CC[C@H]3Oc2ccc3c(c2)OC[C@H]3CC(=O)O)c(C)c1`, the ΔTm was 0.43 °C in experiment [1]; 0 °C in experiment [2]; 0.06 °C in experiment [3]; 0 °C in experiment [4]; 0 °C in experiment [5]; -0.86 °C in experiment [6].

Regarding `CCn1ccc(Nc2ncc3c(n2)-c2c(nn(C)c2-c2ccc(-c4cnn(C)c4)cc2Cl)CC3)n1`, the shift in melting temperature (ΔTm) in experiment [1] is 3.73 °C; in experiment [2], 5.04 °C; in experiment [3], 2.25 °C; in experiment [4], 5.78 °C; in experiment [5] it was 0.81 °C; in experiment [6], 6.95 °C.

As for `O=C(O)c1ccc2c(c1)nc(NCc1ccccc1)c1ncncc12`, the shift in melting temperature (ΔTm) in experiment [1] amounted to 0.29 °C; in experiment [2] it was 1.34 °C; in experiment [3] it was 0.62 °C; in experiment [4] it was 1.21 °C; in experiment [5], 0.05 °C; in experiment [6], 1.85 °C.

Regarding `CC(=O)N1CCC(c2ccc(C(=O)NC(=N)N)cc2C(F)(F)F)CC1`, the ΔTm in experiment [1] is -0.81 °C; in experiment [2], 0.95 °C; in experiment [3], 0.37 °C; in experiment [4], -0.64 °C; in experiment [5], 0.32 °C; in experiment [6], 0.44 °C.

With `COc1cc(OC)cc(-c2cc3cnc(N)nc3nc2NC(=O)NC(C)(C)C)c1`, the ΔTm in experiment [1] was 0.36 °C and 1.41 °C; in experiment [2], 0.84 °C and 0.15 °C; in experiment [3] it was 0.28 °C and -0.14 °C; in experiment [4], -0.48 °C and 0.1 °C; in experiment [5] it was 0.47 °C and 0.55 °C; in experiment [6], -0.29 °C and 1.1 °C.

Take `NC(=O)c1sc2nc(N3CCC(NC[C@H](O)c4ccccn4)CC3)cc(C(F)(F)F)c2c1N`: the ΔTm in experiment [1] was 1.22 °C; in experiment [2], 1 °C; in experiment [3], 1.86 °C; in experiment [4], 0.72 °C; in experiment [5], 0.39 °C; in experiment [6], 1.06 °C.

As for `CCc1ncnc(N2CCN(C(C)=O)CC2)c1C#Cc1ccc(N)nc1`, the ΔTm is 0.27 °C in experiment [1]; 0.16 °C in experiment [2]; 1.03 °C in experiment [3]; -0.12 °C in experiment [4]; 0.42 °C in experiment [5]; -0.14 °C in experiment [6].

On to `CN1CC(=O)N(C)c2cnc(Nc3ccc(NC(=O)Nc4cccc(C(=O)O)c4)cc3)nc21`, for which the ΔTm in experiment [1] was 0.56 °C; in experiment [2] it was -0.17 °C; in experiment [3], 0.58 °C; in experiment [4], 1.43 °C; in experiment [5], 0.43 °C; in experiment [6], 2 °C.

Regarding `NCC1CCC(CNc2nc(NCc3ccccc3OC(F)(F)F)ncc2[N+](=O)[O-])CC1` (stereo unspecified), the thermal shift (ΔTm) was 0.62 °C in experiment [1]; -0.56 °C in experiment [2]; 0.19 °C in experiment [3]; 3.29 °C in experiment [4]; -0.1 °C in experiment [5]; 1.01 °C in experiment [6].

Take `Nc1ncc2c(n1)-c1c([nH]c3ccc(C4=CCOCC4)cc13)CCC2`: the ΔTm is 0.44 °C in experiment [1]; 1.02 °C in experiment [2]; 2.29 °C in experiment [3]; 0.71 °C in experiment [4]; -0.03 °C in experiment [5]; 1.93 °C in experiment [6].

As for `O=C(O)CCCCCC[C@@H]1C(=O)NC(=O)N1CCC(O)C1CCCCC1` (stereo partly specified), the ΔTm in experiment [1] is 0.19 °C; in experiment [2], 0.46 °C; in experiment [3], -0.02 °C; in experiment [4], 0.34 °C; in experiment [5], -0.39 °C; in experiment [6], -0.24 °C.

`CC(=O)c1c(C)c2cnc(Nc3ccc(N4CCNCC4)cn3)nc2n(C2CCCC2)c1=O`: the ΔTm in experiment [1] is 0.35 °C and -0.02 °C; in experiment [2], 1.06 °C and 0.93 °C; in experiment [3], 0.19 °C and 0.01 °C; in experiment [4], 0.23 °C and 0.63 °C; in experiment [5], 0.09 °C and 0.31 °C; in experiment [6] it was -0.85 °C and 0.31 °C.

`CC(C)(C)OC(=O)CN(Cc1ccc(Cl)cc1)Cc1ccc([N+](=O)[O-])s1`: the ΔTm was 0.48 °C in experiment [1]; 0.83 °C in experiment [2]; 0.3 °C in experiment [3]; -0.54 °C in experiment [4]; 0.12 °C in experiment [5]; -1.37 °C in experiment [6].

Regarding `CC[C@H](Nc1c(C#N)c(-c2ccc(-c3cccc(C)c3F)cc2)nc2cnccc12)C(=O)O`, the ΔTm in experiment [1] was 1.4 °C; in experiment [2] it was -0.67 °C; in experiment [3], -0.79 °C; in experiment [4], -0.59 °C; in experiment [5] it was -0.11 °C; in experiment [6] it was 2.03 °C.

Consider `COc1nc2ccc([C@@](O)(c3ccccc3)C3CCN(C(C)=O)CC3)cc2c(Cl)c1Cc1ccc(-n2cccn2)cc1`, for which the ΔTm in experiment [1] is -0.06 °C; in experiment [2], -0.4 °C; in experiment [3], -0.56 °C; in experiment [4] it was -3.26 °C; in experiment [5], 0.14 °C; in experiment [6], -0.6 °C.

As to `C[C@@H]1Cc2c([nH]c3ccccc23)[C@@H](c2c(F)cc(/C=C/C(=O)O)cc2F)N1CC(C)(C)F`, the ΔTm was -0.24 °C in experiment [1]; -0.07 °C in experiment [2]; 0.64 °C in experiment [3]; 0 °C in experiment [4]; 0.55 °C in experiment [5]; -0.16 °C in experiment [6].

Regarding `COc1cc2nc(C)nc(N[C@H](C)c3cc(N)cc(C(F)(F)F)c3)c2cc1O[C@H]1CCOC1`, the ΔTm in experiment [1] is -0.37 °C; in experiment [2], 0.99 °C; in experiment [3], 0.27 °C; in experiment [4] it was 0.96 °C; in experiment [5] it was 0.04 °C; in experiment [6], 0.75 °C.

Broadly, the ΔTm is the change in melting temperature against a reference sample.
